The source made the active and inactive calls.

Assay [1] in a line: small molecules captured by biotinylated probe aFSTL3 – biochemical, small-molecule microarray, fluorescence 635/667, stem cell growth factor project, primary screen (AID 1064).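 Also: measures binding of the biotinylated anti-FSTL3 antibody to printed compounds.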 Particulars: higher = more signal.
Assay [2] in a line: binders from COS7 lysate, DM2A8 probe, primary screen, torsin A project, cell lysate, small-molecule microarray, fluorescence 635/667 (AID 1065). The note with it: higher = more signal, COS7 lysate expressing mutant human TOR1A.
A short description of assay [3]: small molecules captured by biotinylated probe aFGF2 – biochemical, small-molecule microarray, fluorescence 635/667, stem cell growth factor project, primary screen (AID 1067).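 Also: measures binding of biotinylated aFGF2 protein to printed compounds on slides; z-score merges feature fluorescence and signal-to-noise across triplicate slides.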 Particulars: higher = more signal.
Assay [4] is described as follows: small molecules captured by biotinylated probe aFGF10 – biochemical, small-molecule microarray, fluorescence 635/667, stem cell growth factor project, primary screen (AID 1071).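 Also: score merges 667 nm spot intensity and signal to noise from triplicate slides.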 The note with it: higher = more signal.
For assay [5], the target named is Neurogenic locus notch homolog protein 2 (Homo sapiens) (UniProt Q04721). Kind of assay: small molecules binding Notch2 protein – biochemical, small-molecule microarray, 635 nm fluorescence, stem cell growth factors, primary screen (AID 1073). Particulars: higher = more signal.
In assay [6] the target is Pro-neuregulin-1, membrane-bound isoform (Homo sapiens) (UniProt Q02297). The assay can be described thus: small molecules binding neuregulin-1 protein – biochemical, small-molecule microarray, fluorescence 635/667, psychiatric disease protein project, primary screen (AID 1075).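 Also: score combines 667 nm spot fluorescence with signal to noise.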 Particulars: NRG1 binding, 635 nm fluorescence, higher = more signal.
Assay [7] has as its system Neuregulin-1 EGF-like domain. The assay can be described thus: small molecules binding NRG1 EGF domain – biochemical, small-molecule microarray, 635 nm fluorescence, primary screen (AID 1081).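 Also: binding of the protein to compounds printed on small-molecule microarray slides.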 The note with it: higher = more signal.
A short description of assay [8]: FRG1 expression reporter modulators in myotubes – cell-based, C2C12 myotubes, firefly/Renilla luciferase, luminescence, FRG1 inhibition for FSHD, primary screen (AID 1084). The note with it: FRG1 promoter luciferase, higher = more signal, called active from +8 up or from −8 down.
A short description of assay [9]: small molecules captured by biotinylated probe aFST – biochemical, small-molecule microarray, fluorescence 635/667, stem cell growth factor project, primary screen (AID 1086).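 Also: score merges 667 nm fluorescence with signal-to-noise of each printed compound spot.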 The note with it: higher = more signal.
Assay [10] is described as follows: binders of probe aHhip on microarray, primary screen, stem cell growth factor project, biochemical, small-molecule microarray, fluorescence 635/667 (AID 1087).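 Also: score merges spot fluorescence at 667nm with spot signal to noise ratio.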 The note with it: higher = more signal.
Assay [11] has as its system PRMT1 (protein arginine N-methyltransferase 1). The assay can be described thus: small molecules binding arginine methyltransferase PRMT1 – biochemical, small-molecule microarray, 635 nm fluorescence, primary screen (AID 1088).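 Also: binding of Prmt1 protein to compounds spotted on small-molecule microarray slides.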 Particulars: higher = more signal.
A short description of assay [12]: growth effects on S. cerevisiae YJM789 – YJM789 clinical isolate, OD600, 24 h, basal, primary screen (AID 1089).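 Also: growth of clinical yeast isolate S. cerevisiae YJM 789 seeded 1000 cells per well; test concentration not given here.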 The note with it: higher = more signal, called active from +8 up or from −8 down.
Assay [13] in a line: S. pombe growth modifiers, basal conditions – strain 972, OD600, 24 h, no modulator, primary screen (AID 1090).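 Also: basal condition with compound alone and no growth modifier present; test concentration not given here.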 Particulars: S. pombe 972 growth, higher = more signal, called active from +8 up or from −8 down.
The nature of assay [14]: budding yeast growth modifiers under rapamycin – strain BY4716, OD600, 96 h, primary screen (AID 1091). Also: test concentration not given here. Particulars: S. cerevisiae BY4716 + rapamycin, higher = more signal, called active from +8 up or from −8 down.
For assay [15], the target named is Torsin-1A-interacting protein 2 (Homo sapiens) (UniProt Q8NFQ8). Kind of assay: small molecules binding lysate-expressed LULL1 – cell lysate, human LULL1 lysate, 635/667 nm fluorescence, primary screen (AID 1092).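 Also: probe is lysate of COS7 cells overexpressing human LULL1; score merges per-feature 667 nm fluorescence with signal-to-noise.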 Particulars: small-molecule microarray, hLULL1 lysate binding, 635 nm fluorescence; higher = more signal.
Assay [16] can be described thus: optical density change of DRC41 E. coli – strain DRC41, OD650, 24 h, E. coli filamentation project, primary screen (AID 1093).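 Also: MC1000 strain lacking acrAB efflux and sulA so SOS filamentation is blocked; test concentration not given here.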 The note with it: E. coli DRC41 growth, higher = more signal, called active from +8 up or from −8 down.
A short description of assay [17]: probe aLefty2 binding to arrayed compounds – biochemical, biotinylated probe, 635/667 nm fluorescence, primary screen (AID 1094).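 Also: score merges spot fluorescence near 667 nm with spot signal-to-noise ratio.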 The note with it: small-molecule microarray, higher = more signal.
For assay [18], the system named is Noggin (protein binding on small-molecule microarray). Kind of assay: small molecules binding Noggin protein – biochemical, 635/667 nm fluorescence, primary screen (AID 1095).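 Also: score merges 667 nm feature fluorescence with signal to noise over triplicate slides.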 The note with it: 635 nm fluorescence, higher = more signal.
Assay [19] has as its target Neurogenic locus notch homolog protein 3 (Homo sapiens) (UniProt Q9UM47). Kind of assay: small molecules binding NOTCH3 protein – biochemical, 635/667 nm fluorescence, primary screen (AID 1096). The note with it: small-molecule microarray, 635 nm fluorescence, higher = more signal.
A short description of assay [20]: probe aEGFR binding to arrayed compounds – biochemical, biotinylated probe, 635/667 nm fluorescence, primary screen (AID 1097).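 Also: probe is a biotinylated anti-EGFR antibody binding compounds printed on slides; score combines fluorescence near 667 nm and signal to noise of each spot.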 The note with it: small-molecule microarray, higher = more signal.

Chain of Neurogenic locus notch homolog protein 3 (Homo sapiens) (Q9UM47 whole entry, looked up): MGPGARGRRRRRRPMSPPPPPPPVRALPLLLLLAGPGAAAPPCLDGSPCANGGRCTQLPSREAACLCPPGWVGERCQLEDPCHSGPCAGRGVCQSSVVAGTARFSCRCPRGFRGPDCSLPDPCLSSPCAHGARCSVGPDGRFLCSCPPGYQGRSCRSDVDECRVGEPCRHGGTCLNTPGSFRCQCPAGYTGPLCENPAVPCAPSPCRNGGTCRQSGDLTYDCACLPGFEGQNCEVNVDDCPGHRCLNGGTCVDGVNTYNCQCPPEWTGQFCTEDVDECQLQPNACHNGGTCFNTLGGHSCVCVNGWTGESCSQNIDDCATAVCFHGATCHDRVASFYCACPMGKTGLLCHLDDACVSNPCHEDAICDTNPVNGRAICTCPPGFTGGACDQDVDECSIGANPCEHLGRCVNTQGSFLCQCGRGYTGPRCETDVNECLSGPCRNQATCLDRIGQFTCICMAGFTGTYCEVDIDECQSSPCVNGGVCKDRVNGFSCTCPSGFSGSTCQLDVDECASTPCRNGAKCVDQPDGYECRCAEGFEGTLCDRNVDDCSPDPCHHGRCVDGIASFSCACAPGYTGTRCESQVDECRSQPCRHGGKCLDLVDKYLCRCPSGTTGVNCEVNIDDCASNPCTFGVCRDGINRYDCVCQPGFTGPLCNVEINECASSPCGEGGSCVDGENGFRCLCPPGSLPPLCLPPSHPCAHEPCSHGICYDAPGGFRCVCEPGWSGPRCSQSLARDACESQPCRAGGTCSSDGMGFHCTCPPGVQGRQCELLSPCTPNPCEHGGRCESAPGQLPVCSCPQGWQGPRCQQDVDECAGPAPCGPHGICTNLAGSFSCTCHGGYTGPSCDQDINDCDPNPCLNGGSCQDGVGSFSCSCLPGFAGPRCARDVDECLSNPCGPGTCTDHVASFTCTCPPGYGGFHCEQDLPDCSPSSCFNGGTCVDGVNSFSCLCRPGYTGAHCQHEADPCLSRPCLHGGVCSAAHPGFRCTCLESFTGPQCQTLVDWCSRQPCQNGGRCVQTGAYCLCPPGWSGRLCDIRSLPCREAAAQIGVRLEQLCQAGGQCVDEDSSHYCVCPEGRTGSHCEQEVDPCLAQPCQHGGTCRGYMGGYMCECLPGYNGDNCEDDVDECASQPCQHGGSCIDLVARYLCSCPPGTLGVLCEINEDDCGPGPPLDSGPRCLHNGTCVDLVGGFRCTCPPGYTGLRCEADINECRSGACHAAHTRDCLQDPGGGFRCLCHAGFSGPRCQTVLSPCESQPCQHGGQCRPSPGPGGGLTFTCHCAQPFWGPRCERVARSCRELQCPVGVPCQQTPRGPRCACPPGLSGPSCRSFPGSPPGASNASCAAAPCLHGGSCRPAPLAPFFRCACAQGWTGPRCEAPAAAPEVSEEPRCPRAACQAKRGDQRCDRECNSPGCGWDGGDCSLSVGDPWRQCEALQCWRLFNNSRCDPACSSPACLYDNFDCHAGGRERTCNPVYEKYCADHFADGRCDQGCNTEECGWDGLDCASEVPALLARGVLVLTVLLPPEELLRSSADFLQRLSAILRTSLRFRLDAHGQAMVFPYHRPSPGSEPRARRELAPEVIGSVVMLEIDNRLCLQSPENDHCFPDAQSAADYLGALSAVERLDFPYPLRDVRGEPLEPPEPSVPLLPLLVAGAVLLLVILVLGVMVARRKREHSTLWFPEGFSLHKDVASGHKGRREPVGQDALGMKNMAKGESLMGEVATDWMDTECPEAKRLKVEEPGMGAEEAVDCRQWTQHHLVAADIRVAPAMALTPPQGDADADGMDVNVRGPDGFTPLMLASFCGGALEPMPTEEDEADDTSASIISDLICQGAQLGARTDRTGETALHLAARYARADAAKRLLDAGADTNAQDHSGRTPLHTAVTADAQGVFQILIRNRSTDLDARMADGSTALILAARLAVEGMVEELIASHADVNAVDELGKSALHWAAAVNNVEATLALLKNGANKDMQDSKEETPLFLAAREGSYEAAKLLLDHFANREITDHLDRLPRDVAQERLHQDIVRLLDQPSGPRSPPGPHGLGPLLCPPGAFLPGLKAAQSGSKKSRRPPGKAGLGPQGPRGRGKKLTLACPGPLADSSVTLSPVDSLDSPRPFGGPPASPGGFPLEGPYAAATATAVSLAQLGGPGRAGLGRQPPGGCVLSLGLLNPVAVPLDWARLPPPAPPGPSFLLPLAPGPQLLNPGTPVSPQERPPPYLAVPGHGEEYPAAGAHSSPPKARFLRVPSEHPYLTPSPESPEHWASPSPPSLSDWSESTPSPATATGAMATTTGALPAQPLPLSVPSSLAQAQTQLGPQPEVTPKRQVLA
Chain of Pro-neuregulin-1, membrane-bound isoform (Homo sapiens) (Q02297 whole entry, looked up, the tested form may be a part, canonical isoform): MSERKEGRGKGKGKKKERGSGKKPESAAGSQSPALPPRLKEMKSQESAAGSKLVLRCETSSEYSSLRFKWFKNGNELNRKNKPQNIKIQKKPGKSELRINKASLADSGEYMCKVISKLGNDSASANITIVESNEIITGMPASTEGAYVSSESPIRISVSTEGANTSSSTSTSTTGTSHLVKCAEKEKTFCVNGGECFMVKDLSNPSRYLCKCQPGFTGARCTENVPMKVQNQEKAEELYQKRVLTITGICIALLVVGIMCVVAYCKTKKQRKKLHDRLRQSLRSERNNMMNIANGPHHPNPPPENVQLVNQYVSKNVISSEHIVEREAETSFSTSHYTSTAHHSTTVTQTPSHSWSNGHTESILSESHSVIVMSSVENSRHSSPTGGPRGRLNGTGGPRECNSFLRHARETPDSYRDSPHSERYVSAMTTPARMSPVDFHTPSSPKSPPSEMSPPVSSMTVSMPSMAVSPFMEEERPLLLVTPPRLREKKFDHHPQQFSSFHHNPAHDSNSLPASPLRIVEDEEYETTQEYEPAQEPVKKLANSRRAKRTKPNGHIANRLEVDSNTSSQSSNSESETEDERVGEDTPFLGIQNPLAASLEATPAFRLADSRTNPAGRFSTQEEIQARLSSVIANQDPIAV
Chain of Torsin-1A-interacting protein 2 (Homo sapiens) (Q8NFQ8 whole entry, looked up): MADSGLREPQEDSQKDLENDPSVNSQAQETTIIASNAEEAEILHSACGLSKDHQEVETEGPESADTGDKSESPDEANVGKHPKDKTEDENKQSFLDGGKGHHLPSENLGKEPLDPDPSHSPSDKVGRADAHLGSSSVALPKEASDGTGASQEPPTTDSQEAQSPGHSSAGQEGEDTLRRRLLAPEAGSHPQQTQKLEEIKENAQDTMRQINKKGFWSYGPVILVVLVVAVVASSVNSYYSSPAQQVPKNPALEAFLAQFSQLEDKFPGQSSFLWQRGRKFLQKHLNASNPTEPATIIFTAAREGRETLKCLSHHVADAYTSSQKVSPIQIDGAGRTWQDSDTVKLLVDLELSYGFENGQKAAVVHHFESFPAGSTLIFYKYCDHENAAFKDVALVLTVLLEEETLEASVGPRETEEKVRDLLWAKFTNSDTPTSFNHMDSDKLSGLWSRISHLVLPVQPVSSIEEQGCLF

Consider `CC(C)C[C@@H]1NC(=O)CNC(=O)[C@@]23C(=O)N[C@@H](Cc4ccccc4)C2[C@H](C)[C@@]2(C)O[C@H]2C3/C=C/C/C=C\CNC1=O` (stereo not given in full), for which the composite z-score in [1] was -0.454; in assay [2] it was 0.109; in assay [3], -0.087; in assay [4], 0.68; in assay [5], 0.429; in assay [6] it was 0.345. Also, the composite z-score in assay [7] was 0.919; in assay [9], 0.0427; in assay [10] it was -0.171; in assay [11], 1.31; in [15], 2.72; in assay [17], -0.159. Moreover, the composite z-score in [18] is 0.363; in assay [19], 1.01; in assay [20], -0.0828. Moreover, the z-score in [8] is 1.4 (inactive); in assay [12], -0.536 (inactive); in [13], -0.26 (inactive); in [14] it was -0.0716 (inactive); in assay [16], -0.461 (inactive).
Consider `COc1ccc(C#Cc2ccc3c(c2)[C@]2(C(=O)N3)[C@H](C(=O)Nc3nc4ccccc4s3)[C@H]3C(=O)O[C@H](c4ccccc4)[C@H](c4ccccc4)N3[C@@H]2c2ccccc2OCCO)cc1`, for which the composite z-score in [1] is -0.0541; in assay [2], 0.125; in assay [3], -0.024; in [4] it was 0.313; in [5], 0.98; in [6], 0.907. The composite z-score is 0.919 in assay [7]; 0.723 in assay [9]; 0.176 in assay [10]; 1.36 in assay [11]; 3.08 in [15]; -0.0949 in [17]. Further, the results for the composite z-score in assay [18], in assay [19] and in [20] were 0.486, 1.13 and -0.106, respectively. Besides, the z-score in [8] is 0.716 (inactive); in [12], 2.56 (inactive); in assay [13], 1.53 (inactive); in [14], 1.59 (inactive); in assay [16], 2.62 (inactive).
Turning to `[N-]=[N+]=NC[C@H](Cc1ccccc1)NC(=O)c1ccccc1`, the composite z-score in assay [1] was -0.259; in assay [2], 0.2; in [3], -0.107; in assay [4], -0.168; in assay [5], -0.0596; in [6] it was -0.0451. In addition, the composite z-score is -0.123 in [7]; 0.135 in [9]; -0.0618 in [10]; 0.376 in assay [11]; 0.214 in assay [15]; -0.0666 in [17]. In addition, the composite z-score in [18] was 0.014; in assay [19], -0.371; in assay [20], -0.14. Moreover, the z-score in assay [8] was 1.43 (inactive); in assay [12], -1.02 (inactive); in [13], -2.38 (inactive); in assay [14], -1.27 (inactive); in [16] it was 1.56 (inactive).
For the compound `CCOC(=O)C[C@H]1[C@H](OC(=O)c2ccccc2-c2ccccc2)[C@@H](NC(=O)c2ccccc2)c2cc(OCCCO)ccc2N1C(=O)c1ccccc1`, the composite z-score in [1] was -0.304; in [2], 0.0919; in assay [3], -0.0885; in assay [4], 0.585; in assay [5], 0.494; in assay [6] it was 0.127. The composite z-score in [7] was 0.0357; in assay [9], 0.0801; in assay [10], 0.0274; in assay [11], 0.0302; in assay [15], 1.22; in assay [17], -0.214. In addition, the figures for the composite z-score in [18], in assay [19] and in [20] were 0.169, 0.243 and -0.0726, respectively. The z-score in assay [8] was 0.0899 (inactive); in [12], -0.0764 (inactive); in assay [13], 0.587 (inactive); in assay [14] it was 1.58 (inactive); in assay [16], -1.11 (inactive).
Consider `C[C@@H]1ON(c2ccc(I)cc2)[C@H](c2ccc(OC(=O)OC(C)(C)C)cc2)[C@H]1C(=O)N1C(=O)OC[C@H]1Cc1ccccc1`, for which the composite z-score in assay [1] is -0.478; in assay [2], 0.0988; in [3] it was -0.175; in assay [4], 0.253; in assay [5], 0.756; in assay [6], 0.178. Also, the composite z-score is 0.492 in [7]; 0.238 in assay [9]; -0.0672 in assay [10]; 1.35 in [11]; 2.08 in [15]; -0.0736 in assay [17]. Also, the composite z-score was 0.447 in assay [18], 1.02 in assay [19] and -0.0351 in [20]. In addition, the z-score in [8] was 3.7 (inactive); in [12], -0.0865 (inactive); in assay [13] it was -1.73 (inactive); in assay [14], 1.9 (inactive); in [16], 1.77 (inactive).

Source of the values: PubChem BioAssay.
